Test results: article PMC10726135, “HNF4α isoforms regulate the circadian balance between carbohydrate and lipid metabolism in the liver”
The full ranking holds about 18,000 sequences; the median of “log2 normalized intensity” is about 0.39, and the highest 2% start at about 6.6. This is one part of a sample in which the highest values are shown more often than they occur.

These sequences were tested against T1, HNF4alpha2 (COS-7 nuclear extract) (Homo sapiens, UniProt P41235 1-474) (assay: protein-binding microarray; COS-7 nuclear extract on double-stranded Agilent 4x180k PBM; binding buffer, salt, pH and temperature not given in the material; high values mean tight binding). Settings: chain copies: 2; label: 3' end of strand 1 on the slide; dsDNA, one strand shown.
T1 sequence: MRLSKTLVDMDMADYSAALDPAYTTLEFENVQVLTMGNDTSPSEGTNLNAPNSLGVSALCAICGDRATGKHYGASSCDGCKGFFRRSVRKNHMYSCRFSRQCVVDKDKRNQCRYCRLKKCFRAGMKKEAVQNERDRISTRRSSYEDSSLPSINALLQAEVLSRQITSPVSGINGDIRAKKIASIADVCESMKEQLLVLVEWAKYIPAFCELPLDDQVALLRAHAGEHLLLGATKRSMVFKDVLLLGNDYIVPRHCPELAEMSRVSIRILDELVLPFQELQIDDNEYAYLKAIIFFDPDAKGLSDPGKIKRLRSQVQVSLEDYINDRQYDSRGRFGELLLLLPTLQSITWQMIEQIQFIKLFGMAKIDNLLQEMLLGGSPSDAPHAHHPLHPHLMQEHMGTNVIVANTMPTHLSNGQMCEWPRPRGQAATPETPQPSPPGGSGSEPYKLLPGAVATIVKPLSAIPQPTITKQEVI
Method in brief: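 A human HNF4α isoform was expressed in COS-7 cells by transient CaPO4 transfection, and nuclear extracts were prepared. These were applied to a custom Agilent SurePrint G3 4x180k array carrying ~44,000 test sequences in quadruplicate as double-stranded ~60-nt oligonucleotides, and an Agilent G2565CA scanner imaged bound HNF4α at 2-µm resolution. The background-corrected, normalized gProcessedSignal from Agilent software was used as the binding signal.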

Row | Sequence | binding signal
1 | AGAGGGGGTTTGTTTTTTGCCCTTTGTACCGCCTAGGGAGATTAGAGTATCGGTCGA | 8.01 log2 normalized intensity
2 | ATTTTTCCCTTTGATATTTATCAAGATGAAGCCTAGGGAGATTAGAGTATCGGTCGA | 0.736 log2 normalized intensity
3 | GTTAAGTGAGTGGACTTTGGTCCTGGTCAGGCCTAGGGAGATTAGAGTATCGGTCGA | 6.52 log2 normalized intensity
4 | CATGGACTTTGAACCAAGATATGCTAACATGCCTAGGGAGATTAGAGTATCGGTCGA | 4.81 log2 normalized intensity
5 | GAGGAGTGGCCATGATGCCATCTGGTGAAGGCCTAGGGAGATTAGAGTATCGGTCGA | -0.987 log2 normalized intensity
6 | AGGTCAGGGAGTAGGTTTGATTTGTGAAAGGCCTAGGGAGATTAGAGTATCGGTCGA | 0.942 log2 normalized intensity
7 | TTCCCATTCATAAAATTACGCCACAGAGTTGCCTAGGGAGATTAGAGTATCGGTCGA | -0.871 log2 normalized intensity
8 | CGACCTCCCCGTCACCCTCCCCGCCACCCCGCCTAGGGAGATTAGAGTATCGGTCGA | 6.67 log2 normalized intensity
9 | CCCGGCAGCCCTGCTCCCCGCCTTGGCCTCGCCTAGGGAGATTAGAGTATCGGTCGA | 1.56 log2 normalized intensity
10 | ATGGTTTGACCCTGCGATAAGTAGATACCAGCCTAGGGAGATTAGAGTATCGGTCGA | 0.964 log2 normalized intensity
11 | GGATCGGAACCCCACCCCCACGCCCCCCAGGCCTAGGGAGATTAGAGTATCGGTCGA | 7 log2 normalized intensity
12 | TTGAGTTTGCTCTGCTACTAACTGCATGACGCCTAGGGAGATTAGAGTATCGGTCGA | -0.452 log2 normalized intensity
13 | CATGCAATCACACTAATCTGTCAGAAAACCGCCTAGGGAGATTAGAGTATCGGTCGA | -0.731 log2 normalized intensity
14 | TTCATCCCCACCCCCACTGCCTGACCCCAAGCCTAGGGAGATTAGAGTATCGGTCGA | 7.59 log2 normalized intensity
15 | AGAAAGACATGTTTCTAACTGCCCGCATTCGCCTAGGGAGATTAGAGTATCGGTCGA | 0.246 log2 normalized intensity
16 | GACAAAGGTCATTCATGTGCAGGTTGGAATGCCTAGGGAGATTAGAGTATCGGTCGA | 2.77 log2 normalized intensity
17 | CTTACTCTCTCCCTCCTCCTTTTTTTCCCCGCCTAGGGAGATTAGAGTATCGGTCGA | 2.98 log2 normalized intensity
18 | GAGAAGTGAACTTTGCCCTCTCTTTCTGGAGCCTAGGGAGATTAGAGTATCGGTCGA | 7.55 log2 normalized intensity
19 | TAACTCAAAATCTGCTCTGTCCTGAGATGTGCCTAGGGAGATTAGAGTATCGGTCGA | 1.06 log2 normalized intensity
20 | TTGTCAGTGCCCTATACAGACCTTTGTATAGCCTAGGGAGATTAGAGTATCGGTCGA | 2.96 log2 normalized intensity
21 | TCAGCACTGAGAGATTACATTTGACTGAGGGCCTAGGGAGATTAGAGTATCGGTCGA | -0.895 log2 normalized intensity
22 | AAGGCTTTGAAGTCTGGTGGCAAGTACCCTGCCTAGGGAGATTAGAGTATCGGTCGA | -0.842 log2 normalized intensity

Row | Sequence | binding signal
23 | GAGGAGAGAGTAAATAATTGATGAAACAGGGCCTAGGGAGATTAGAGTATCGGTCGA | -0.991 log2 normalized intensity
24 | ATCTCCAAACGAGACTTTGGACTTTGGACTGCCTAGGGAGATTAGAGTATCGGTCGA | 11.8 log2 normalized intensity
25 | CACAGCTGGACTTTGGCTGCAAAATTTGAAGCCTAGGGAGATTAGAGTATCGGTCGA | 3.04 log2 normalized intensity
26 | AGCATTTTTGTATGCATAAGGCCTTGGACCGCCTAGGGAGATTAGAGTATCGGTCGA | 3.11 log2 normalized intensity
27 | TTTATCCTTTTTTGAAGGTTAAAGTCCATTGCCTAGGGAGATTAGAGTATCGGTCGA | 7 log2 normalized intensity
28 | AGAATCATCTTTGAGCTGGATGACCTTTGTGCCTAGGGAGATTAGAGTATCGGTCGA | 7.46 log2 normalized intensity
29 | CACTGCACCTGCCTGAACAAGTCCAGTGACGCCTAGGGAGATTAGAGTATCGGTCGA | -0.89 log2 normalized intensity
30 | GGAGTTGGAACGGGGGCAAGGGTCAGAGTAGCCTAGGGAGATTAGAGTATCGGTCGA | 4.26 log2 normalized intensity
31 | TGCCCTTTGTCCAGGGTGAGAGGGACCCTTGCCTAGGGAGATTAGAGTATCGGTCGA | 2.41 log2 normalized intensity
32 | CTCCTGGACTTTGGTCTCATGGGCCTAAACGCCTAGGGAGATTAGAGTATCGGTCGA | 4.65 log2 normalized intensity
33 | CACTATCACCAGGATGGGCCATGACCTTTAGCCTAGGGAGATTAGAGTATCGGTCGA | 4.48 log2 normalized intensity
34 | GGCACAGTAACCTGACCCCCAGTGGAATGTGCCTAGGGAGATTAGAGTATCGGTCGA | 3.32 log2 normalized intensity
35 | TTTCTGTAAAGCTTTATTTTGGGGCTGTATGCCTAGGGAGATTAGAGTATCGGTCGA | 0.324 log2 normalized intensity
36 | ACGCCCCACCCCCTCCACCCCTGCCTTTCAGCCTAGGGAGATTAGAGTATCGGTCGA | 6.39 log2 normalized intensity
37 | ACTTTGAGGTGTTCTCTGGGGTTAGCCAAAGCCTAGGGAGATTAGAGTATCGGTCGA | 1.59 log2 normalized intensity
38 | GTAAACTCCCTTTGATGCGGTCAGAGTTCAGCCTAGGGAGATTAGAGTATCGGTCGA | 3.08 log2 normalized intensity
39 | TTGACCTTTGGCCAAGGGCAGTGTTTGCCCGCCTAGGGAGATTAGAGTATCGGTCGA | 5.35 log2 normalized intensity
40 | TCTGCCTTTTATCTATTTGTCGCCTCTGACGCCTAGGGAGATTAGAGTATCGGTCGA | 0.141 log2 normalized intensity
41 | TGTGAAGAGTGTGGACTTTCACCTCCACCAGCCTAGGGAGATTAGAGTATCGGTCGA | 6.06 log2 normalized intensity
42 | TATGCTCTCTCTCCACCTGGAGGGACTTTGGCCTAGGGAGATTAGAGTATCGGTCGA | 2.59 log2 normalized intensity
43 | CCTTGCCCCACCCCCCACCCCAGAAGTATGGCCTAGGGAGATTAGAGTATCGGTCGA | 6.2 log2 normalized intensity
